Data reported in PubChem BioAssay (NCI).
The panel holds about 83,000 compounds, 20% with a hit somewhere; the sample as a whole holds those more often.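 Assay: single dose, 48 h. Readout: percent growth (0 = no net growth; negative = cell death). Active: <10.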 The source made the active and inactive calls.

Assays:
Assay in all cases: NCI-60 one-dose screen, 48 h (100 = growth as untreated, 0 = no growth, -100 = all killed)
Conditions in all cases: 10 µM unless noted
SK-MEL-2 melanoma = test system: SK-MEL-2 melanoma
EKVX NSCLC = test system: EKVX NSCLC
SN12C renal = test system: SN12C renal
UO-31 renal = test system: UO-31 renal
ACHN renal = test system: ACHN renal
CAKI-1 renal = test system: CAKI-1 renal
A498 renal = test system: A498 renal
MOLT-4 leukemia = test system: MOLT-4 leukemia
SR leukemia = test system: SR leukemia
RPMI-8226 leukemia = test system: RPMI-8226 leukemia
OVCAR-8 ovarian = test system: OVCAR-8 ovarian
OVCAR-5 ovarian = test system: OVCAR-5 ovarian
OVCAR-4 ovarian = test system: OVCAR-4 ovarian
SK-OV-3 ovarian = test system: SK-OV-3 ovarian
IGROV1 ovarian = test system: IGROV1 ovarian
OVCAR-3 ovarian = test system: OVCAR-3 ovarian
HS 578T breast = test system: HS 578T breast
NCI/ADR-RES ovarian = test system: NCI/ADR-RES ovarian
CCRF-CEM leukemia = test system: CCRF-CEM leukemia
TK-10 renal = test system: TK-10 renal

Measured: growth

Cc1cc[c-]cc1.Fc1c[c-]c(-c2ccccn2)c(F)c1.[Pt+2].c1ccc(P(C[PH+](c2ccccc2)c2ccccc2)c2ccccc2)cc1
inactive: UO-31 renal 11.4% | MOLT-4 leukemia 10.7% | SR leukemia 16.8% | OVCAR-8 ovarian 11% | OVCAR-5 ovarian 23.6% | IGROV1 ovarian 23.5% | OVCAR-3 ovarian 12.9% | HS 578T breast 39.6% | NCI/ADR-RES ovarian 87.3%
active: SK-MEL-2 melanoma 4.88% | EKVX NSCLC 7.66% | SN12C renal 6.18% | ACHN renal -1.88% | CAKI-1 renal 0.998% | A498 renal 9.17% | RPMI-8226 leukemia -4.4% | OVCAR-4 ovarian -2.01% | SK-OV-3 ovarian -3.95%

Cc1cc(NCc2cc(Nc3ccnc4cc(Cl)ccc34)ccc2F)nc(N2CCN(c3ccccc3)CC2)n1
inactive: SK-MEL-2 melanoma 84.5% | EKVX NSCLC 64.8% | SN12C renal 49.9% | UO-31 renal 36.1% | ACHN renal 69.2% | CAKI-1 renal 72.3% | A498 renal 14.1% | RPMI-8226 leukemia 42.8% | OVCAR-5 ovarian 92.6% | OVCAR-4 ovarian 46.2% | SK-OV-3 ovarian 55.1% | IGROV1 ovarian 41.6% | HS 578T breast 47.9% | NCI/ADR-RES ovarian 56.5%
active: CCRF-CEM leukemia -7.8% | SR leukemia -24.6% | OVCAR-3 ovarian 5.88%

COC(=O)c1ccc(CSc2nnc(-c3c(C)nc4ccc(C)cn34)o2)cc1
inactive: SK-MEL-2 melanoma 105% | EKVX NSCLC 102% | SN12C renal 99.2% | UO-31 renal 85.9% | ACHN renal 98.3% | CAKI-1 renal 92.9% | A498 renal 93.5% | CCRF-CEM leukemia 106% | MOLT-4 leukemia 94.4% | RPMI-8226 leukemia 88.4% | OVCAR-8 ovarian 103% | OVCAR-5 ovarian 106% | OVCAR-4 ovarian 94% | IGROV1 ovarian 109% | OVCAR-3 ovarian 119% | HS 578T breast 105% | NCI/ADR-RES ovarian 89.7%

O=c1oc2ccccc2c(Cl)c1Cl
inactive: SK-MEL-2 melanoma 54.7% | EKVX NSCLC 106% | SN12C renal 17.9% | TK-10 renal 94.3% | ACHN renal 80.7% | CAKI-1 renal 83.4% | A498 renal 112% | CCRF-CEM leukemia 18.9% | MOLT-4 leukemia 37.5% | RPMI-8226 leukemia 40.6% | OVCAR-8 ovarian 61% | OVCAR-5 ovarian 88.1% | OVCAR-4 ovarian 91.7% | SK-OV-3 ovarian 94.7% | IGROV1 ovarian 47.5% | OVCAR-3 ovarian 103% | HS 578T breast 85% | NCI/ADR-RES ovarian 86.4%

CCN(CCNc1ccc(C)c2sc3ccccc3c(=O)c12)CC(C)(C)O
inactive: SK-MEL-2 melanoma 77.3% | EKVX NSCLC 101% | SN12C renal 101% | UO-31 renal 70.2% | ACHN renal 79.7% | CAKI-1 renal 79% | A498 renal 81% | CCRF-CEM leukemia 39.9% | MOLT-4 leukemia 40% | RPMI-8226 leukemia 13.5% | OVCAR-8 ovarian 87.1% | OVCAR-5 ovarian 79.4% | OVCAR-4 ovarian 95.7% | SK-OV-3 ovarian 76.3% | IGROV1 ovarian 79.4% | OVCAR-3 ovarian 103% | HS 578T breast 59.5% | NCI/ADR-RES ovarian 70.9%

O=C(CCc1nnc(CN(c2ccccc2)c2ccccc2)o1)c1nc2ccccc2[nH]1
inactive: SK-MEL-2 melanoma 88.7% | EKVX NSCLC 63.4% | SN12C renal 86.9% | UO-31 renal 61.3% | ACHN renal 108% | CAKI-1 renal 84.1% | A498 renal 80.5% | CCRF-CEM leukemia 77.6% | RPMI-8226 leukemia 70.7% | OVCAR-8 ovarian 88.3% | OVCAR-5 ovarian 108% | OVCAR-4 ovarian 82.9% | SK-OV-3 ovarian 96.2% | IGROV1 ovarian 74.6% | OVCAR-3 ovarian 95% | HS 578T breast 92.3% | NCI/ADR-RES ovarian 91.4%

Clc1cccc(Cl)c1/C=C/c1cc(/C=C/c2c(Cl)cccc2Cl)[nH]n1
inactive: SK-MEL-2 melanoma 32.4% | EKVX NSCLC 42% | SN12C renal 40.4% | UO-31 renal 51% | ACHN renal 48.9% | CAKI-1 renal 30.1% | SR leukemia 24.7% | RPMI-8226 leukemia 21.8% | OVCAR-8 ovarian 31.1% | OVCAR-5 ovarian 33.4% | OVCAR-4 ovarian 54.6% | SK-OV-3 ovarian 44.4% | IGROV1 ovarian 48% | HS 578T breast 45.5%
active: OVCAR-3 ovarian -16.5% | NCI/ADR-RES ovarian 4.02%

COc1ccc2[nH]c(O)c(C(=Nc3ccc(N(C)C(=O)CN4CCN(C)CC4)cc3)c3ccccc3)c2c1
inactive: SK-MEL-2 melanoma 33.2% | EKVX NSCLC 52.3% | SN12C renal 20% | UO-31 renal 18.8% | ACHN renal 25.3% | CAKI-1 renal 24.6% | CCRF-CEM leukemia 23.2% | RPMI-8226 leukemia 38.8% | OVCAR-8 ovarian 43.9% | OVCAR-5 ovarian 49.2% | OVCAR-4 ovarian 47.1% | IGROV1 ovarian 22.5% | OVCAR-3 ovarian 75.9% | NCI/ADR-RES ovarian 82.2%
active: A498 renal -11.3% | SK-OV-3 ovarian 5.77% | HS 578T breast -16.8%

COc1cc(/C=N/Nc2ncc(-c3cc4cc5c(cc4o3)OCO5)s2)cc(OC)c1OC
inactive: SK-MEL-2 melanoma 79.7% | EKVX NSCLC 71.4% | SN12C renal 71.2% | UO-31 renal 66.8% | ACHN renal 74.3% | CAKI-1 renal 64.2% | A498 renal 75.6% | CCRF-CEM leukemia 26% | OVCAR-8 ovarian 30% | OVCAR-5 ovarian 98.2% | OVCAR-4 ovarian 68.7% | IGROV1 ovarian 66.7% | OVCAR-3 ovarian 67.2% | HS 578T breast 89.6% | NCI/ADR-RES ovarian 26.3%
active: RPMI-8226 leukemia 6.26%

O=c1c2c3c(sc2nc(N/N=C/c2ccc(Br)cc2)n1Cc1ccccc1)CCCC3
inactive: SK-MEL-2 melanoma 102% | EKVX NSCLC 74.1% | SN12C renal 78.3% | TK-10 renal 85.5% | ACHN renal 87.1% | CAKI-1 renal 62% | A498 renal 78.4% | SR leukemia 33.5% | RPMI-8226 leukemia 52% | OVCAR-8 ovarian 45.9% | OVCAR-5 ovarian 78.3% | OVCAR-4 ovarian 84.2% | SK-OV-3 ovarian 81.7% | OVCAR-3 ovarian 76.8% | HS 578T breast 64.8% | NCI/ADR-RES ovarian 80%

NC(=N\N=C/c1cccc([N+](=O)[O-])c1)/C(N)=N\N=C/c1cccc([N+](=O)[O-])c1
active: HS 578T breast -11.6%
inactive: SK-MEL-2 melanoma 75% | EKVX NSCLC 79.5% | SN12C renal 86.8% | TK-10 renal 27.6% | ACHN renal 94% | CAKI-1 renal 53.8% | A498 renal 61.5% | MOLT-4 leukemia 86% | SR leukemia 71.3% | RPMI-8226 leukemia 70.5% | OVCAR-8 ovarian 57.8% | OVCAR-5 ovarian 101% | SK-OV-3 ovarian 61.1% | IGROV1 ovarian 96.1% | OVCAR-3 ovarian 42.9% | NCI/ADR-RES ovarian 80.5%

CC(=O)n1c(-c2ccc(Cl)cc2)nc2c(c1=O)C(c1ccc(Cl)cc1)c1sc3c(Cl)cccc3c1O2 (stereo not given)
active: SK-MEL-2 melanoma 7.32% | SN12C renal -0.0627% | TK-10 renal -7.43% | CAKI-1 renal 7.82% | A498 renal 3.79% | CCRF-CEM leukemia -4.47% | SR leukemia -14.9% | RPMI-8226 leukemia 0.984% | OVCAR-5 ovarian -3.95% | SK-OV-3 ovarian -2.53% | OVCAR-3 ovarian -50.4% | HS 578T breast -9.23% | NCI/ADR-RES ovarian -17.2%
inactive: EKVX NSCLC 32.9% | ACHN renal 23.4% | OVCAR-4 ovarian 17.3% | IGROV1 ovarian 13.2%

O=[N+]([O-])c1ccc(N2c3ccncc3Sc3ccncc32)cc1
inactive: SK-MEL-2 melanoma 93.8% | EKVX NSCLC 88.7% | SN12C renal 99% | TK-10 renal 105% | ACHN renal 93.7% | CAKI-1 renal 87.8% | A498 renal 112% | CCRF-CEM leukemia 101% | MOLT-4 leukemia 104% | RPMI-8226 leukemia 93.5% | OVCAR-8 ovarian 87% | OVCAR-5 ovarian 118% | OVCAR-4 ovarian 109% | SK-OV-3 ovarian 116% | OVCAR-3 ovarian 94.2% | HS 578T breast 104% | NCI/ADR-RES ovarian 106%

CCOC(=O)c1ccc(N2NC(=O)/C(=C/c3ccc([N+](=O)[O-])o3)C2=O)cc1
inactive: SK-MEL-2 melanoma 31.8% | EKVX NSCLC 111% | SN12C renal 119% | TK-10 renal 106% | ACHN renal 104% | CAKI-1 renal 108% | A498 renal 109% | CCRF-CEM leukemia 89.3% | MOLT-4 leukemia 105% | RPMI-8226 leukemia 90.7% | OVCAR-8 ovarian 97.9% | OVCAR-5 ovarian 108% | OVCAR-4 ovarian 110% | SK-OV-3 ovarian 117% | OVCAR-3 ovarian 88.7% | HS 578T breast 113% | NCI/ADR-RES ovarian 111%

CN(C)c1ccc(-c2cc(-c3ccc(Nc4nc(Nc5ccc(Cl)cc5)nc(Nc5ccc(Cl)cc5)n4)cc3)no2)cc1
active: MOLT-4 leukemia -24.7% | SR leukemia -39.3% | RPMI-8226 leukemia -58.6%
inactive: SK-MEL-2 melanoma 31.6% | EKVX NSCLC 41.3% | SN12C renal 53.8% | TK-10 renal 48.4% | ACHN renal 46.5% | CAKI-1 renal 39.7% | OVCAR-8 ovarian 49.7% | OVCAR-5 ovarian 54.6% | OVCAR-4 ovarian 41.6% | SK-OV-3 ovarian 80.1% | IGROV1 ovarian 22.4% | OVCAR-3 ovarian 29.8% | HS 578T breast 13.6% | NCI/ADR-RES ovarian 41.1%

CCc1c2c(nc3ccc(OC(=O)NCc4ccc(B5OC(C)(C)C(C)(C)O5)cc4)cc13)-c1cc3c(c(=O)n1C2)COC(=O)[C@]3(O)CC
active: SK-MEL-2 melanoma -28% | SN12C renal -0.279% | TK-10 renal 0.387% | ACHN renal -61.5% | CAKI-1 renal -43.3% | A498 renal -63.1% | OVCAR-8 ovarian 4.49% | OVCAR-5 ovarian -12.3% | OVCAR-4 ovarian 6.46% | SK-OV-3 ovarian -1.86% | OVCAR-3 ovarian -24.7% | NCI/ADR-RES ovarian -6.58%
inactive: EKVX NSCLC 35.3% | CCRF-CEM leukemia 19.8% | RPMI-8226 leukemia 10.1% | IGROV1 ovarian 11% | HS 578T breast 23.4%

O=c1cc(C2NNC(=S)N2)c2ccc3ccccc3c2o1 (stereo not given)
inactive: SK-MEL-2 melanoma 106% | EKVX NSCLC 64.5% | SN12C renal 100% | TK-10 renal 126% | ACHN renal 94.7% | CAKI-1 renal 85.1% | A498 renal 88.1% | MOLT-4 leukemia 102% | SR leukemia 97.8% | RPMI-8226 leukemia 74.8% | OVCAR-8 ovarian 97.4% | OVCAR-5 ovarian 109% | OVCAR-4 ovarian 101% | SK-OV-3 ovarian 97.2% | IGROV1 ovarian 76.8% | OVCAR-3 ovarian 106% | HS 578T breast 71% | NCI/ADR-RES ovarian 101%

Fc1cnc(NC2CC2)nc1-c1cnc2ccc(N3CCOCC3)cn12
active: SK-MEL-2 melanoma -34.1% | EKVX NSCLC -19.5% | SN12C renal 8.74% | ACHN renal 3.03% | CAKI-1 renal 4.17% | A498 renal -29.5% | CCRF-CEM leukemia 6.3% | MOLT-4 leukemia 2.32% | OVCAR-5 ovarian -4.33% | OVCAR-4 ovarian -1.69% | IGROV1 ovarian 4.44% | OVCAR-3 ovarian 4.44% | HS 578T breast -7.95% | NCI/ADR-RES ovarian 7.33%
inactive: SK-OV-3 ovarian 20.6%
